Laboratory results from PubChem BioAssay AID939 (National Center for Advancing Translational Sciences (NCATS), 2007).
Inconclusive results are not listed. Active and inactive are the calls of the source. The call rests on the fitted dose curve; in most records, active means well fitted activation curve with a large enough effect in the main read-out, with a control signal flat; inconclusive means small, poorly fitted or top-dose-only effect, or effect the other way, or a change in a side signal; inactive means no such curve, though single readings can be large or run the other way.

Molecular target: Thyrotropin receptor (Homo sapiens) (UniProt P16473)
Sequence (P16473 whole entry, looked up): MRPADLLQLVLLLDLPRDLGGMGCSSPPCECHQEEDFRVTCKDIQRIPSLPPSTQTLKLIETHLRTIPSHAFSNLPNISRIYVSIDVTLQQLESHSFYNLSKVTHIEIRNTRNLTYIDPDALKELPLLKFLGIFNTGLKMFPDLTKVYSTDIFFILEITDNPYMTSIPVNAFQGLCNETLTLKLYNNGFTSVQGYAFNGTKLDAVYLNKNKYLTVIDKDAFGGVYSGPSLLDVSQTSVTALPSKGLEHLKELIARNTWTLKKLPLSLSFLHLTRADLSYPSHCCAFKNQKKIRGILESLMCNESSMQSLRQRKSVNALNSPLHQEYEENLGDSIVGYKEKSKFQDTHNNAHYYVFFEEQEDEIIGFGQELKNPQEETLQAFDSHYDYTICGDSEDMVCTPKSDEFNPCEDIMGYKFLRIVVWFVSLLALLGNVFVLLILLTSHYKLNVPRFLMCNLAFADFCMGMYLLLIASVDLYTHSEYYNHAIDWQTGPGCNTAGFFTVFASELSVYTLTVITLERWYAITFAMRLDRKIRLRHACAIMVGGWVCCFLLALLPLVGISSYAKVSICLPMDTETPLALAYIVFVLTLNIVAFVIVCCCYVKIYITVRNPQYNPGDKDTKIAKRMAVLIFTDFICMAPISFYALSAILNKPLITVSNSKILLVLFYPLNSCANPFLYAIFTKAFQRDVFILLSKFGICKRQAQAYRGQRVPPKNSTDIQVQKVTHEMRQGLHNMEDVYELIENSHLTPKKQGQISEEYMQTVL
Assay: Confirmation Concentration-Response Assay for Agonists of the Thyroid Stimulating Hormone Receptor; on activation: % of control where 0% means no effect
Conditions: HEK293 TSHR-CNG cells, membrane potential dye, cAMP; series mostly up to 25.6 µM; activation: at the top concentration
Excerpt: NIH Chemical Genomics Center [NCGC] NIH Molecular Libraries Screening Centers Network [MLSCN] MLSCN Grant: 1 X01 MH080680-01 PI Name: Dr. Marvin Gershengorn, NIH NCGC Assay Overview: Thyroid Stimulating Hormone Receptor TSH is an alpha/beta heterodimeric glycoprotein hormone secreted from the anterior pituitary gland which belongs to the glycoprotein hormone family. The actions of TSH are mediated by a seven-transmembrane receptor, which upon TSH binding couples preferentially to the G-alpha (s) protein (Gs), resulting in activation of adenylate cyclase and increase in cyclic adenosine 3', 5' monophosphate (cAMP). The TSH receptor (THSR) is mainly expressed in thyroid follicular cells and regulates their growth and function. Recombinant TSH is used to activate TSHR in patients with thyroid cancer receiving thyroid hormone suppression therapy and to screen for residual tumor after surgery, but it is expensive and must be administered intramuscularly. An orally active small molecule TSHR agonist would serve as an invaluable research tool for studying TSHR pharmacology and physiology, and would have multiple advantages in therapeutic settings. However, no selective small molecule agonist of the TSH receptor exists, and no small molecule screen for TSHR agonists has ever been reported. This cell based assay utilized a cyclic nucleotide gated ion channel (CNG) as a biosensor for cAMP induction by potential TSHR agonists. TSHR cell line HEK 293 cells stably expressing the TSHR as well as a modified CNG were purchased from BD biosciences. Stimulation of cAMP production causes the CNG to open and subsequent membrane depolarization to occur. A fluorescent membrane potential dye (BD biosciences) was utilized to detect cAMP stimulation in TSHR cells. The cells were maintained in DMEM medium (Invitrogen) containing 10 % FBS (Hyclone), 100 units/ml Penicillin, 100 ug/ml Streptomycin (Invitrogen), and 250 ug/ml Geneticin (Invitrogen) and 1 ug/ml Puromycin (Invitrogen) at 37C in 5% CO2. HEK 293 cells expressing CNG but without TSHR (parental cells) were used in concert to control for compounds signaling through endogenous receptors and targets of HEK 293 cells.
NCGC Assay Protocol Summary: High Throughput Screening. Freshly passaged cells (TSHR or parental) were dispensed into 1536-well assay plates at 4 ul/well in DMEM containing phenol red (Invitrogen), 10% FCS (Hyclone), and 100 units/ml Penicillin, 100 ug/ml Streptomycin (Invitrogen) and incubated at 37 C with 5% CO2 for 20 to 36 hrs before the robotic screening. The screen was initiated by addition of 4 ul/well membrane potential dye containing 100 uM RO 20-1724 (Sigma Aldrich), followed by 60 min incubation at room temperature to allow for dye equilibration across the cell membrane. 23 nl/well compound or control was then added to the assay plates, which were incubated for additional 30 min before reading a Envision fluorescence plate reader (Perkin Elmer) in bottom-read mode for fluorescence intensity (emission at 590 nm). Keywords: Thyroid-stimulating hormone TSH, TSHR, TSHR agonist, quantitative high throughput screening, qHTS, HTS, probe identification, CNG, cAMP, cyclic nucleotide gated ion channel PubChem
Potency means the concentration at half of the fitted maximal effect.

activation, inactive:
O=C1C=C(NCc2ccccc2)C2(CCCCC2)O1 -18.9%, Cc1ccccc1NC(=O)N1C2CCCC1CC(NC(=O)C1CC1)C2 (stereo not given) 18.7%, CCn1c(=O)c(C(=O)CN2CCCc3ccccc32)c(N)n(Cc2ccccc2)c1=O -31.3%, CCOC(=O)N1CCC(NC(=O)c2ccc(CNS(=O)(=O)c3ccc(F)cc3)cc2)CC1 18% [at 32.9 µM], Cn1cccc1Cc1nnc(SCC(N)=O)n1CCc1ccccc1 -17.3%, Cc1cc(Cl)c(S(=O)(=O)Nc2ccc3c(c2)OCO3)cc1OCC(N)=O -7.58% [at 32.9 µM], CCc1ccc(-c2nc(CN3CCC(C(=O)N4CCN(c5ccccc5)CC4)CC3)c(C)o2)cc1 -56.9%, O=C(Nc1ccc(N2CCOCC2)cc1)C1CC1 14.8%, O=C1N(c2ccccc2)C2CS(=O)(=O)CC2N1c1ccc(Cl)c(Cl)c1 (stereo not given) -86.5%, COc1cc(NC(=O)c2cc(-n3cnnc3)ccc2Cl)cc(OC)c1 -15.6%, COc1cc2c(N3CCOCC3)cc(O)c(CC(=O)Nc3ccccc3)c2cc1OC -11.2% [at 32.9 µM], CN1C(=O)N(C)C2(c3ccccc3)Nn3c(s/c(=C/c4ccco4)c3=O)=NC12c1ccccc1 (stereo not given) 11.9% [at 32.9 µM], Nc1cc(CN2C(=O)c3ccccc3C2=O)cc(Cl)c1O -3.93%, Cc1cccc(NC(=O)CSc2nnc(-c3ccccc3)n2N)c1C 22.7%, CCOC(=O)c1ccc(NC(=O)c2ccc(CN3CCOCC3)cc2)cc1 -4.24% [at 32.9 µM], C=CCn1c(COc2ccccc2F)nnc1SCC(=O)N1CC(=O)Nc2ccccc21 4.48%, CCSCCOC(=O)C1=C(C)N(C)C(=O)NC1c1cc(OC)ccc1OC (stereo not given) 24.2% [at 32.9 µM], COCCNC(=O)C(c1ccccc1)N(Cc1cccs1)C(=O)Cn1nnc2ccccc21 (stereo not given) 16% [at 32.9 µM], COc1ccc(S(=O)(=O)NCCC(=O)NCc2ccc(F)cc2)cc1 1.97% [at 32.9 µM], CCCC(=O)C1=C(SCC)CC(C)(C)C(C(=O)OC)C1=O (stereo not given) 17.8% [at 32.9 µM], CC(=O)Nc1ccc(S(=O)(=O)N(C)c2ccccc2)cc1 21% [at 32.9 µM], CSc1nc(NC(C)(C)C)nc(Oc2ccc(=O)[nH]n2)n1 25% [at 32.9 µM], CCOC(=O)C1C(=O)Nc2nc(C)nn2C1c1ccccc1 (stereo not given) 10.8% [at 32.9 µM], CCOC(=O)c1cnc(-n2nc(C)cc2C)nc1-n1nc(C)cc1C -13.4% [at 32.9 µM], COc1cc(/C=N/n2c(SC)nnc(C(C)(C)C)c2=O)ccc1O -13%, c1ccc(-n2cnc3cc(NCc4ccncc4)ccc32)cc1 -27.2%, O=C1c2ccccc2C(=O)N1Cc1nc(-c2ccccc2)no1 15.1%, O=S(=O)(c1ccccc1)N1CCN(C2CCN(Cc3ccccc3)CC2)CC1 -0.19%, Cc1nc2ccc(Br)cn2c(=O)c1Cl 24.6%, COc1cccc(C(c2nnnn2Cc2ccccc2)N2CCN(C(=O)c3ccco3)CC2)c1OC (stereo not given) -7.01% [at 32.9 µM]

Potency, active:
COC(=O)c1cc(NC2c3ccccc3C(=O)N2c2cccnc2)cc(C(=O)OC)c1 (stereo not given) 12.6 µM, COC(=O)C1=C(C)OC(N)=C(C#N)C1C1CCCCC1 (stereo not given) 6.31 µM, O=C1CC(c2ccco2)CC2=C1C(c1ccccc1)n1nc(C(F)(F)F)nc1N2 (stereo not given) 1 µM, COC(=O)C1=C(C)OC(N)=C(C#N)C1c1c(C)nn(-c2ccccc2)c1Cl (stereo not given) 7.94 µM, Cc1ccc(C)c(Cn2c(C(C)O)nc3ccccc32)c1 (stereo not given) 3.98 µM, Cc1occc1-c1nnc(SCC(=O)Nc2ccccc2)n1C(C)c1ccccc1 (stereo not given) 12.6 µM, Cc1ccccc1NC(=O)CSc1nnc(-c2ccoc2C)n1CCc1ccccc1 6.31 µM, COc1ccc(-c2cc(C(F)(F)F)nc(SCCC(=O)N3CCOCC3)n2)cc1 15.8 µM, O=C1C2C3CCCC3=C3CCCC3C2C(=O)N1c1ccc(Cl)cc1 (stereo not given) 1.58 µM, CC(=O)N1CCCc2cc(S(=O)(=O)N(CC(C)C)CC(C)C)ccc21 12.6 µM
